Results: PubChem BioAssay AID2401 (Southern Research Specialized Biocontainment Screening …, 2010)
Hit rate of the full screen: of about 2,200 compounds, about 530 (24%) were called active.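 Rule for the calls: active = inhibition above a set limit at one or more concentrations of the dose series; inactive = inhibition under that limit at every dose.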 The list is a sample of the results. Where a call stands in place of a potency, no number is given. Potency and affinity values are given separately.

Assay: S. Typhimurium nonspecific reporter signal inhibition – Salmonella Typhimurium, GFP fluorescence, counter-screen for PhoP regulon inhibitor project, dose response (AID 2401);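 note: S. typhimurium with Mg-insensitive nmpC-GFP reporter grown at 10 µM Mg2+; drop in reporter fluorescence reflects general culture growth inhibition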
Conditions: 4 h; series mostly up to 150 µM

SMILES	outcome
NC(=O)N1OCC2COc3ccc4ccccc4c3C21 (stereo not given)	inactive
Cc1ccc(NC(=O)COC(=O)C2(c3ccc(Cl)cc3)CCCC2)cc1	inactive
COc1ccc(/C=C(\NC(=O)/C=C/c2ccco2)C(=O)NCCc2nc3ccccc3[nH]2)cc1	inactive
C=CCOc1ccccc1CNCCCN1CCOCC1	inactive
FC(F)(F)C1=CC(c2ccc(Br)cc2)=NCCN1	inactive
CCCCC(=O)NCCNC(=O)c1cc(OCC(F)(F)F)ccc1OCC(F)(F)F	inactive
CCOc1ccc2c(c1)nc(SCC(=O)c1ccc(Br)s1)n2C	inactive
Cc1ccc(-c2csc(=S)n2CC(=O)OCC(=O)NCc2ccco2)cc1	inactive
Cc1ccc2c(c1)[nH]c1c(N3CCN(Cc4ccccc4)CC3)ncnc12	inactive
O=C(CCCOc1ccccc1)N1CCCc2ccccc21	inactive
CCc1nc(SCC(=O)N2CCCc3ccccc32)c2oc3ccccc3c2n1	inactive
O=C(CN1CCN(Cc2ccccc2)CC1)c1c[nH]c2ccccc12	inactive
C/C(Nc1ccc(F)cc1)=C(/C#N)C(N)=O	inactive
CN(C)c1ccc(/C=N/c2cc(-c3ccccc3)nn2-c2ccccc2)cc1	inactive
CCC(CC)C(=O)NCCc1ccc(OC)cc1	inactive
CCOc1c(Br)cc(CNCc2cccs2)cc1OC	inactive
S=C(NCc1ccncc1)Nc1ccc(Cl)c(Cl)c1	inactive
O=C(NC(NC(=S)Nc1ccc(Cl)c(Cl)c1)C(Cl)(Cl)Cl)c1ccco1 (stereo not given)	inactive
Cc1ccsc1/C=N/NC(=O)Cn1cnc2ccccc21	inactive
Cc1cc(NC(=O)c2ccccc2-c2ccccc2)ccc1Br	inactive
CC1=CC2=NC(=O)/C(=C\c3cc(C)n(-c4ccc(F)cc4)c3C)C(=N)N2O1	inactive
CC(=O)NCCOc1c(C)cc(S(N)(=O)=O)cc1C	inactive
O=C(NCCc1ccc(Cl)cc1)/C(=C/c1cccnc1)NC(=O)c1ccccc1	inactive

SMILES	outcome
Cc1ccc(S(=O)(=O)N2CCC(C(N)=O)CC2)c(C)c1C	inactive
Cc1nc([N+](=O)[O-])c(Br)n1CC(=O)c1ccccc1	inactive
CC(=O)Nc1ccc(-n2nnnc2SCC(=O)Nc2cccc(NC(=O)c3ccco3)c2)cc1	inactive
COc1ccc(C(=O)Nc2cc(C)ccc2NC(=O)COc2ccccc2)cc1	inactive
C=CCn1c(SCC(=O)Nc2nnc(CC)s2)nnc1-c1cccnc1	inactive
Cc1ccc(C(=O)NCC(=O)NCC(=O)OCC(=O)c2ccc([N+](=O)[O-])cc2)cc1	inactive
CCc1ccccc1NC(=O)c1nnn(CC(=O)Nc2cccc(C)c2C)c1N	inactive
CC1CC(C)CN(CCCSc2ccccc2)C1 (stereo not given)	inactive
COc1cccc(NC(=O)CNC(=O)c2cccs2)c1	inactive
COCC(=O)N(Cc1ccco1)c1nnc(C2CCOC2)s1 (stereo not given)	inactive
Cc1ccc(C(C)C)cc1C(=O)CC1(O)C(=O)N(C)c2ccccc21 (stereo not given)	inactive
COC(=O)CSc1nc(SCc2ccccc2Cl)nc2c1CCCC2	inactive
CCOC(=O)c1[nH]c2ccccc2c1NC(=O)C(C)(C)C	inactive
COc1ccc2nc(Nc3nc4cc5c(cc4s3)OCCO5)sc2c1	inactive
NNc1nc2c(-c3cccc(C(F)(F)F)c3)nnn2c2ccccc12	inactive
COc1ccc2oc(=O)cc(C)c2c1	inactive
COc1ccccc1N1CCN(C(CNS(=O)(=O)c2ccccc2)c2cccnc2)CC1 (stereo not given)	inactive
COc1cccc(C(=O)Oc2c(CN3CCOCC3)cc(Cl)c3cccnc23)c1	inactive
c1coc(CNc2c3c(nc4ncnn24)CCCC3)c1	inactive
O=C(NNc1nc(-c2ccccc2)cs1)c1ccco1	inactive
COCCNS(=O)(=O)c1cccn1-c1ncc(C(F)(F)F)cc1Cl	inactive
CC(=O)c1c(C)n([O-])c2cc(F)c(F)cc2[n+]1=O	inactive
CCOC(=O)CN(C)Cc1c[nH]c2ccccc12	inactive

SMILES	outcome
O=c1c2cc(Br)ccc2nc(-c2ccccc2)n1O	inactive
N#Cc1c(-c2ccco2)cc(-c2ccc(F)cc2)nc1N	inactive
O=C1N2CCCc3cccc(c32)C12Nc1ccccc1S2 (stereo not given)	inactive
CN1CCN(C(c2cccc(C(F)(F)F)c2)c2nnnn2C(C)(C)C)CC1 (stereo not given)	inactive
C#CCN1C(=O)C(O)(CC(=O)c2ccc(OC)c(OC)c2)c2ccccc21 (stereo not given)	inactive
CCCCn1cnc2sc(-c3ccccc3)cc2c1=O	inactive
O=C(Nc1ccc2c(c1)OCO2)c1cnn2cccnc12	inactive
CN(C)S(=O)(=O)Oc1ccsc1C(=O)Nc1ccccc1Cl	inactive
CCSc1cc(N2CCCC2)nc(-c2cccc(C)c2)n1	inactive
CC(C)c1ccc(C2C3CSCC=C3C(C#N)=C(N)C2(C#N)C#N)cc1 (stereo not given)	inactive
Cn1c(CN2CCCCC2)nc2cc(NS(=O)(=O)c3ccc(Cl)cc3)ccc21	inactive
COc1ccc(S(=O)(=O)N2Cc3ccccc3CC2C(=O)N2CCOCC2)cc1OC (stereo not given)	inactive
Clc1ccc(SCCCCn2ccnc2)cc1	inactive
O=c1[nH]c(NNC(=S)NCc2ccccc2)nc2c1C1(CCCCC1)Cc1ccccc1-2	inactive
O=S1(=O)C=CC(Nc2cccc(Cl)c2)C1 (stereo not given)	inactive
O=C(CSc1nnc2c(Cl)cc(Cl)cn12)NC1CCS(=O)(=O)C1 (stereo not given)	inactive
CCc1cccc(NC(=O)Nc2cccs2)c1	inactive
COc1cccc2c(=O)c3c(cnn3C)n(C)c12	inactive
COC(=O)c1cccc(NC(=O)CCCOc2ccccc2)c1	inactive
O=C(NCc1cccs1)c1cccc(Nc2nc3ccc(Br)cc3[nH]2)c1	inactive
Cn1c(=O)n(CC(=O)Nc2ccccc2)c2ccccc21	inactive
O=C(O)C1CC=CCC1C(=O)NC12CC3CC(CC(C3)C1)C2 (stereo not given)	inactive
O=C(OCc1nnc(-c2ccccc2)o1)c1ccc(S(=O)(=O)NCc2ccco2)cc1	inactive

SMILES	outcome
CN(C)CC(=O)Nc1nc(-c2ccccc2)cs1	inactive
CCOC(=S)SCC(=O)Nc1nc(-c2ccccc2)cs1	inactive
Cc1ccc(C[n+]2cc(-c3ccc(Cl)cc3)n3c2CCC3)cc1	inactive
Cc1ccc(NC(=O)CCN2CCc3ccccc3C2)cc1	inactive
COc1ccc(-c2csc(NC(=O)C3CCCO3)n2)cc1 (stereo not given)	inactive
Cc1nc(NC(=O)c2ccccc2)sc1-c1csc(Nc2ccc(F)cc2)n1	inactive
CCOC(=O)C1=C(C)N(CCO)C(=O)NC1c1cccc(O)c1 (stereo not given)	inactive
CCCNC(=O)CSc1nnc(C)s1	inactive
Cc1nc2c(Cl)cccc2c2c1CC(CBr)O2 (stereo not given)	inactive
CCC1=NNc2cccc3c(OC)ccc1c23	inactive
COc1ccc(-c2c/c(=N\c3nc(-c4ccccc4)c(C)s3)c3ccccc3o2)cc1O	inactive
COC(=O)c1c(C)oc2ccc(NS(=O)(=O)c3cccs3)cc12	inactive
O=C(CCNS(=O)(=O)c1cccc2nsnc12)NCc1cccs1	inactive
O=C(NCc1cccs1)[C@@H]1CSC2c3ccccc3C(=O)N21 (stereo not given in full)	inactive
Nc1cc(N)nc(SCc2cc(=O)oc3cc4c(cc23)CCC4)n1	inactive
CCCn1c(SCC(=O)c2c(C)[nH]c(C)c2C(=O)OCC)nc2ccccc21	inactive
O=C(CCCN1C(=O)CCC1=O)Nc1ccc2c(c1)OCCO2	inactive
CCCCCNS(=O)(=O)c1cc(C)ccc1OC	inactive
CCCCn1nnnc1NCc1cc(OC)c(OC)cc1OC	inactive
Cc1ccc(S(=O)(=O)NCCC(=O)OCn2nnc3ccccc3c2=O)cc1	inactive
COc1ccc(-c2nnn(CC(=O)N(Cc3ccco3)C(C(=O)NCC3CCCO3)c3ccco3)n2)cc1 (stereo not given)	inactive
COC(=O)c1cc(C#N)c(Oc2ccc(F)cc2)nc1C	inactive
O=C1C(c2ccc(F)cc2)N(Cc2ccc3c(c2)OCO3)C(=O)CN1C1CCCCCC1 (stereo not given)	inactive

SMILES	outcome
Cc1ccc(-c2[nH]c(-c3ccc(Cl)cc3)nc2SCC(=O)NCC2CCCO2)cc1 (stereo not given)	inactive
COc1cc(C(=O)NC(=S)Nc2ccc3oc(=O)ccc3c2)cc(OC)c1OC	inactive
Cc1nc(N2CCN(c3ccccc3)CC2)nc2c1C(=O)CC(C)C2 (stereo not given)	inactive
O=C(Nc1ccc2oc(-c3ccc(Cl)c(Cl)c3)nc2c1)c1ncn[nH]1	inactive
O=C(NCc1ccccn1)c1cn(-c2ccccc2)nc1-c1ccc(Cl)cc1	inactive
O=C(COC(=O)c1cn(-c2ccccc2)nc1-c1ccccc1)c1cccc([N+](=O)[O-])c1	inactive
CCc1ccc(C(c2c(C)nn(-c3ccccc3)c2N)c2c(C)nn(-c3ccccc3)c2N)cc1	inactive
O=C(OCc1ccccc1)c1cn(-c2ccccc2)nc1-c1ccncc1	inactive
C/C(=N\N=C(/N)SC1CC(=O)N(c2cccc(Cl)c2)C1=O)c1cccs1 (stereo not given)	inactive
Cc1ccc(-n2ncc3c(N4CCN(c5ccccc5)CC4)ncnc32)c(C)c1	inactive
Cc1ccccc1-n1c(=O)c2ccccc2n2cnnc12	inactive
CCCn1nnc(NC(=O)c2ccc(Br)o2)n1	inactive
O=C(NCc1cccnc1)c1ccc(Cl)cc1[N+](=O)[O-]	inactive
Cc1ccc(NC(=O)COc2ncnc3c(Cl)cc(Cl)cc23)cc1[N+](=O)[O-]	inactive
Cc1cc([N+](=O)[O-])cc2ncccc12	inactive
CC1(C)CC(=O)C2=C(C1)N(c1ccc(F)cc1)C(N)=C(C#N)C2c1cccs1 (stereo not given)	inactive
CCn1c(=O)c(=O)[nH]c2cc(C(=O)NCC3CCCCC3)ccc21	inactive
O=c1c2c([nH]c3ccccc13)CCCCC2	inactive
Cc1cc(NC(=O)c2ccco2)ccc1-n1cnnn1	inactive
c1ccc(CSc2nnc(-c3ccncc3)o2)cc1	inactive
O=C1Nc2ccc(F)cc2C12SCCS2	inactive
CC(=S)c1c(C)cc2cc(C)ccn12	inactive
COc1ccc(N=c2cc(-c3ccc(OC)cc3)oc3ccccc23)cc1	inactive
